High-throughput results from PubChem.
MARV entry inh = Marburg virus entry inhibition; Marburg virus pseudotyped entry inhibition, cell reporter; Potency, µM (series often up to 37.8 µM), without a hit: at the highest dose activity change, negative = inhibition, hits mostly inhibitors; actives 1.8% (n = 300,000); calls by dose curve; tested in HEK293 cells; also: potency is read from the fitted curve at half-maximal effect
HCMV antiviral = inhibitors of human cytomegalovirus; HFF cells, HCMV-luciferase reporter, 72 h; active compounds read low; activity change, negative = inhibition, % at 57.5 µM; actives 4.5% (n = 410,000); in the data active = activity change below about -60%; inconclusive = no clear call, values can overlap the other calls; inactive = above about -39%
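Human foreskin fibroblasts infected with luciferase-reporter HCMV at MOI 1 PFU/cell, compounds at two doses. Luciferase measured 72 h post infection; normalized to buffer-only basal and Salinomycin (10uM) controls.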
Lassa entry inh = inhibitors of Lassa virus binding or cell entry; Lassa virus pseudotype entry inhibition, cell reporter; Potency, µM (highest dose often 37.9 µM), inactives show top-dose activity change, negative = inhibition, usual class: inhibitors; actives 1.2% (n = 300,000); calls by dose curve; tested in HEK293 cells; also: potency is read from the fitted curve at half-maximal effect; nearly all actives have a fitted effect of over 50% in size
Pf growth 48h = P. falciparum growth inhibition at 48 hours (one generation). Potency, µM (series often up to 28.7 µM), for the others: top-dose activity change, negative = inhibition, usual class: inhibitors. actives 5.9% (n = 310,000). P. falciparum luciferase growth in erythrocytes, 48 h. AID 504832; also: potency is read from the fitted curve at half-maximal effect
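In quantitative HTS format, infected erythrocytes bearing luciferase-reporter parasites were treated for a single generation at 37 C. Luminescence after adding detection reagent served as the growth measure.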
HCV inhibitor = inhibitors of hepatitis C virus infection | Potency, µM (highest dose often 41.8 µM), inactives show at the highest dose activity change, negative = inhibition, most hits filed as inhibitors | actives 3.4% (n = 340,000) | Huh7.5.1 HCVcc-Cre infection, luciferase reporter, 44 h; also: potency is read from the fitted curve at half-maximal effect
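1,000 cells/well; 4 h culture; + compound; + HCVcc-Cre (~0.5 moi); 44 h; luciferase substrate, RT 15 min; read 15 sec.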
Pf growth 96h = P. falciparum growth inhibition at 96 hour, primary screen for plastid delayed-death inhibitors | AID 504834 | P. falciparum luciferase reporter growth, 96 h | Potency, µM (titrated, usually from 28.7 µM), for the others: at the highest dose activity change, negative = inhibition, actives largely listed as inhibitors | actives 6.9% (n = 320,000); also: potency is read from the fitted curve at half-maximal effect
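Two parasite generations (96 h, 37 C, 5% CO2) of compound exposure in infected erythrocytes (0.05% parasitemia, 2% hematocrit). Luciferase-reporter P. falciparum; decreased luminescence indicates inhibited growth, aimed at apicoplast-acting delayed death.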
An asterisk follows results filed as active; i = inactive; u = inconclusive; x = not tested or not shown; + = active, no number; ! = not confirmed by another sample; [ ] = dose if it differs, or a comment. Only some compounds are listed: those with a hit (about 14% of all), similar ones and a draw of the others. Unless noted, calls follow the shape of the dose curve; as a rule, active = well fitted inhibition curve with a large enough effect; inconclusive = small, poorly fitted or top-dose-only effect, or another doubt; inactive = no such curve, though single readings can be large or run the other way. % is scaled to controls: 0 for no effect and ±100 for the full control effect.

SMILES	MARV entry inh	HCMV antiviral	Lassa entry inh	Pf growth 48h	HCV inhibitor	Pf growth 96h
O=C(O)c1sccc1SCc1ccc(Cl)c(Cl)c1	28%	-25	2%	34%	6%	64%
CCN(CC)S(=O)(=O)c1ccc(OC)c(NC(=O)c2cc([N+](=O)[O-])ccc2N2CCOCC2)c1	x	-38	x	x	x	x
CC(C)=CCc1c2c(c3occ(-c4ccc(O)cc4)c(=O)c3c1O)C=CC(C)(C)O2	x	-106*	x	u	u	u
O=C(CCl)NCc1c(Cl)cccc1-n1cccc1	u	-98*	u	10µM*	u	12µM*
COc1ccc(CCNC(=O)c2cc3c(=O)n4cccc(C)c4nc3n(CCCN3CCOCC3)c2=N)cc1	x	-95*	x	u	u	u
CCOC(=O)Cn1c(=O)oc2cc(S(=O)(=O)NCc3ccccn3)ccc21	x	u	x	x	10%	12µM*
Cc1ccccc1NC(=S)NCCc1ccc(S(N)(=O)=O)cc1	u	-35	10%	u	2%	10%
CC(=O)c1cccc(NC(=O)c2nc(-c3ccccc3)n(-c3ccccc3)n2)c1	1%[46.1 µM]	15	-4%[46.1 µM]	x	x	x
CC(=O)N1CCN(c2ccc(NC(=O)c3ccco3)cc2Cl)CC1	15%	47	-4%	38%	14%	u
CC(NC1=CC(=O)c2cccnc2C1=O)C(O)c1ccccc1 (stereo not drawn)	11µM*	-99*	u	x	u	x
CC(C)CC1NC(=O)N(CC(=O)N2CCN(S(=O)(=O)c3ccc4ccccc4c3)CC2)C1=O (stereo not drawn)	11%	6	12%	-23%	6%	u
COc1ccccc1CNC(=O)c1ccc(CS(=O)(=O)c2ccc(C)cc2)o1	x	-26	x	13%	12%	19%
O=C(c1ccc(-n2cccn2)cc1)N1CCc2c([nH]c3ccccc23)C1c1ccccn1 (stereo not drawn)	x	-3	x	u	-10%	-13%
CCC(=O)N1CCc2cc(Br)cc(S(=O)(=O)N3CCC(C(=O)NCCCOC(C)C)CC3)c21	u	10	9%[46.1 µM]	2.9µM*	-11%	u
CCC(=NCc1ccco1)c1c(O)n(C)c(=O)n(C)c1=O	x	-9	x	16%	-21%	22%
C[C@@H]1CN([C@H](C)CO)C(=O)c2cc(C#CC(C)(C)O)cnc2O[C@@H]1CN(C)C(=O)C1CC1	x	14	x	x	x	x
CC1CCC(C(C)C)C(OC(=O)COC(=O)c2cccn2C)C1 (stereo not drawn)	-29%[46.1 µM]	u	u	u	-10%	0%[5.75 µM]
CCOc1ccc(C(C(=O)NCC2CCCO2)N(Cc2cccnc2)C(=O)c2snc(C(N)=O)c2N)cc1 (stereo not drawn)	-4%[46.1 µM]	-23	-4%	u	10%	-4%
COc1ccc(NC(=O)CN2CCN(Cc3ccc(F)cc3)S2(=O)=O)cc1Cl	x	-13	-12%[46.1 µM]	x	x	x
COc1ccc(N2N=NN(C(C)C)C2=C(Cl)c2nnnn2-c2ccc(OC)cc2)cc1	u	28	-23%	x	u	x
O=C(CCCN1C(=O)/C(=C\c2ccco2)SC1=S)Nc1ccc2ccccc2c1	u	-81*	u	u	u	u
Cc1nc(SCc2ccc(C(=O)O)cc2)nc2c1CCCC2	u	-61*	-28%[46.1 µM]	u	20%	43%
Cc1ccc(Nc2nnc(SCC(=O)NC3CCS(=O)(=O)C3)s2)c(C)c1 (stereo not drawn)	u	-4	-1%	u	5%	2.6µM*
O=C(NNC(=O)c1ccccc1Cl)c1ccccc1Cl	28%[46.1 µM]	73	3%	51%	-10%	23%
O=C(NCc1nc2ccccc2[nH]1)C1=C[C@@H](c2ccc(Br)cc2)C[C@@H](OCc2ccc(CO)cc2)O1	x	-32	x	u	u	u
SMILES	MARV entry inh	HCMV antiviral	Lassa entry inh	Pf growth 48h	HCV inhibitor	Pf growth 96h
O=C(CSC1=NCCS1)c1ccc(Cl)cc1	0%	42	-18%	10µM*	u	u
C[C@H]1CN([C@@H](C)CO)C(=O)c2cc(Br)cnc2O[C@@H]1CN(C)C(=O)CN(C)C	x	17	x	x	x	x
Cc1nc2c(c(C)c1CCC(=O)NCc1ccc(F)cc1)c(=O)n(C)c(=O)n2C	15%[46.1 µM]	6	-3%[46.1 µM]	x	x	x
COc1cccc(CNC(=O)CSc2nc3ccccc3nc2Cc2ccc(C)cc2)c1OC	x	-92*	0%[46.1 µM]	x	x	x
CCN1CCN(C(=O)c2ccc3c(=O)n(Cc4ccccc4OC)c(=S)[nH]c3c2)CC1	2%	-25	0%	-1%	11µM*	160%
O=C(c1cc(COc2ccc(F)cc2F)on1)N1CCN(C2CCCC2)C(=O)C1	u	-10	u	8.3µM*	-11%	-12%
O=C(Nc1nccs1)c1c(O)c2cccc3c2n(c1=O)CCC3	x	-95*	x	2%	x	-8%
CC12CC(NC(=O)N1c1cccc(C(=O)NCc3ccc4c(c3)OCO4)c1)c1cc(Cl)ccc1O2 (stereo not drawn)	u	-4	u	x	25µM*	u
COc1ccc(-c2cc(-c3nnc(COC(=O)c4ccc(O)cc4)o3)c3ccccc3n2)cc1OC	u	-28	u	9.3µM*	u	u
COc1ccccc1N1CCN(C(=O)c2ccc3nc(-c4ccco4)c(-c4ccco4)nc3c2)CC1	21µM*	-8	u	u	11µM*!	x
O=C1N=C(N2CCN(c3ccccc3)CC2)S/C1=C/c1ccco1	x	-32	x	u	u	u
Cc1cccc(Nc2ncnc3nc[nH]c23)c1	x	119	x	67%	-15%	u
CC(C)(C)OC(=O)N1CCC(c2c(C(=O)NC3CCCCC3)cnn2-c2cccc(F)c2)CC1	x	-11	3%[46.1 µM]	x	x	x
Cn1ncc(Cl)c1C(=O)NCc1ccc(Cl)cc1	-14%	-72*	-15%	4%	u	38%
CCOC(=O)[C@H]1[C@H]2COc3ccccc3[C@@H]2N2C(=O)c3cc(Cl)ccc3NC(=O)[C@@]12C	x	-21	x	10µM*	-6%	12µM*
CCC(=O)N1CCc2cc(S(=O)(=O)NC(Cc3ccccc3)C(=O)NCc3ccc(F)cc3)ccc21 (stereo not drawn)	-12%[46.1 µM]	-3	-27%[46.1 µM]	x	x	x
CC1CN(CC(O)COc2ccccc2C(C)(C)C)CC(C)O1 (stereo not drawn)	u	-26	12%	2.3µM*	-11%	8.3µM*
COC(=O)C1=CN(Cc2ccc(OC)cc2)C=C(C(=O)OC)C1c1cc(OC)c(OC)c(OC)c1	u	x	u	1.3µM*	-17%	u
CCOc1c(Br)cc(C2C=C(C(=O)O)Nc3ncnn32)cc1OC (stereo not drawn)	u	u	17%[46.1 µM]	x	x	x
CCN(CC)C(=O)C1CCCc2c1[nH]c1ccc(Cl)cc21 (stereo not drawn)	x	1	x	u	u	u
O=C1N=C(N2CCN(c3ccccc3)CC2)S/C1=C\c1cn[nH]c1-c1ccccc1	u	-12	2%	u	0%	4.1µM*
Cc1nnc(NC(=O)c2cccc(S(=O)(=O)N3CCN(C)CC3)c2)s1	-10%	0	12%	-16%	10%	14%
